According to PubChem BioAssay (Tox21):
Inconclusive results are not listed. Entries that show only a call come without a potency. Values without a mark were called inactive. The source made the active and inactive calls. Unless noted, the call rests on the fitted dose curve; in most records, active means well fitted cell-killing curve with a large enough effect in the repeat runs; inconclusive means weak or mixed curves, or effect the other way; inactive means no such curve, though single readings can be large or run the other way.

Experiment: qHTS assay to identify small molecule antagonists of the peroxisome proliferator-activated receptor gamma (PPARg) signaling pathway - cell viability counter screen (AID 743194); further: nearly all actives have a fitted effect of over 55% in size
Conditions: PPARg-bla HEK293H viability, CellTiter-Glo luminescence, 17 h, co-treated with 50 nM rosiglitazone; series mostly up to 62.6 µM
Method in brief: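 Viability was measured as CellTiter-Glo luminescence in GeneBLAzer PPARg UAS-bla HEK293H cells. These cells had been exposed 17 h at 37 C to compounds together with rosiglitazone at 50 nM final, with the beta-lactamase readout taken in the same wells.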

Compound | outcome | activity change, negative = cytotoxicity
Cn1c(N)c(N=O)c(=O)n(C)c1=O | inactive | 
N[C@H](C(=O)O)c1ccc(O)cc1 | inactive | 
Nc1ccccc1S(=O)(=O)O | inactive | 
COc1c(N2C[C@@H]3CCCN[C@@H]3C2)c(F)cc2c(=O)c(C(=O)O)cn(C3CC3)c12 | inactive | 
CC(=O)OCC(CCn1cnc2cnc(N)nc21)COC(C)=O | inactive | 
CCn1nc(C(=O)O)c(=O)c2cc3c(cc21)OCO3 | inactive | 
CCC(C)S (stereo unspecified) |  | -9.73% [at 2.7 µM]
CCCCCCOC(=O)CCCCC(=O)OCCCCCC | inactive | 
CC/C=C\CCOC(C)=O | inactive | 
C[C@H]1C[C@@H](O)CC(C)(C)C1 | inactive | 
O=C1OC(=O)C2CCCCC12 (stereo unspecified) | inactive | 
O=C1CC2CC1C1CCCC21 (stereo unspecified) | inactive | 
CCCN(CCC)CCc1cccc2c1CC(=O)N2 | inactive | 
C=C(C)CS(=O)(=O)O | inactive | 
Nc1cc(=O)[nH]c(N)n1 | inactive | 
NCCCNCCSP(=O)(O)O |  | -6.69% [at 13.2 µM]
CC(=O)OCC(=O)[C@@]1(O)CCC2C3CCC4=CC(=O)CC[C@]4(C)C3[C@@H](O)C[C@@]21C (stereo partly specified) | inactive | 

Compound | outcome | activity change, negative = cytotoxicity
NS(=O)(=O)c1ccc(C(=O)O)cc1 | inactive | 
CCOc1ccc(C(=O)OCCN(CC)CC)cc1 | inactive | 
O=c1cc(CO)occ1O | inactive | 
O=c1[nH]c(=O)n([C@H]2C[C@H](O)[C@@H](CO)O2)cc1I | inactive | 
CC(C[N+](C)(C)C)OC(N)=O (stereo unspecified) | inactive | 
CO[Si](CCCOCC1CO1)(OC)OC (stereo unspecified) | inactive | 
CN1C(=O)N(C)C(O)C1O (stereo unspecified) | inactive | 
CC1=CC(C)C(C=O)CC1 (stereo unspecified) | inactive | 
OCCOc1ccc(OCCO)cc1 | inactive | 
O=C(O)c1ccccc1OP(=O)(O)O | inactive | 
CC(C)NC(=O)NC(C)C | inactive | 
CCN(CC)CCNC(=O)c1cc(S(C)(=O)=O)ccc1OC | inactive | 
Cn1cc(S(C)=O)c(=O)c2ccc(F)cc21 (stereo unspecified) | inactive | 
CC(C)c1cc2c(cc1S(=O)(=O)O)[C@@]1(C)CCC[C@@](C)(C(=O)O)[C@@H]1CC2 | inactive | 
O=c1n(CCO)c(=O)n(CCO)c(=O)n1CCO | inactive | 
CCC(C)C1CCCCC1=O (stereo unspecified) | inactive | 
COC(C)(C)CCCC(C)CC=O (stereo unspecified) | inactive | 

Experiment: qHTS assay for small molecule agonists of the antioxidant response element (ARE) signaling pathway (AID 743202; active means well fitted activation curve with a large enough effect in the signal ratio in the repeat runs, not every such curve was filed as active; the % refers to the signal ratio)
Conditions: HepG2 ARE-bla reporter, beta-lactamase FRET, 16 h; series mostly up to 73.3 µM
Method in brief: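 An ARE-responsive beta-lactamase gene stably integrated in HepG2 cells serves as reporter. After 5 h plating and 16 h compound incubation at 37 C, fluorescence of the B/G FRET substrate was measured.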

Compound | Potency | activation
Cn1c(N)c(N=O)c(=O)n(C)c1=O | inactive | 
N[C@H](C(=O)O)c1ccc(O)cc1 | inactive | 
Nc1ccccc1S(=O)(=O)O | inactive | 
COc1c(N2C[C@@H]3CCCN[C@@H]3C2)c(F)cc2c(=O)c(C(=O)O)cn(C3CC3)c12 | inactive | 
CC(=O)OCC(CCn1cnc2cnc(N)nc21)COC(C)=O | inactive | 
CCn1nc(C(=O)O)c(=O)c2cc3c(cc21)OCO3 | inactive | 
CCC(C)S (stereo unspecified) |  | 1.05% [at 3.74 µM]
CC/C=C\CCOC(C)=O | inactive | 
C[C@H]1C[C@@H](O)CC(C)(C)C1 | inactive | 
O=C1OC(=O)C2CCCCC12 (stereo unspecified) | inactive | 
CCCN(CCC)CCc1cccc2c1CC(=O)N2 | inactive | 
Nc1cc(=O)[nH]c(N)n1 | inactive | 
NCCCNCCSP(=O)(O)O |  | -5.66% [at 8.36 µM]
CC(=O)OCC(=O)[C@@]1(O)CCC2C3CCC4=CC(=O)CC[C@]4(C)C3[C@@H](O)C[C@@]21C (stereo partly specified) | inactive | 
NS(=O)(=O)c1ccc(C(=O)O)cc1 | inactive | 
CCOc1ccc(C(=O)OCCN(CC)CC)cc1 | inactive | 
O=c1cc(CO)occ1O | inactive | 
O=c1[nH]c(=O)n([C@H]2C[C@H](O)[C@@H](CO)O2)cc1I | inactive | 
CC(C[N+](C)(C)C)OC(N)=O (stereo unspecified) | inactive | 
CO[Si](CCCOCC1CO1)(OC)OC (stereo unspecified) | inactive | 
CN1C(=O)N(C)C(O)C1O (stereo unspecified) | inactive | 
CC1=CC(C)C(C=O)CC1 (stereo unspecified) | inactive | 
OCCOc1ccc(OCCO)cc1 | inactive | 
O=C(O)c1ccccc1OP(=O)(O)O | inactive | 
CCN(CC)CCNC(=O)c1cc(S(C)(=O)=O)ccc1OC | inactive | 
Cn1cc(S(C)=O)c(=O)c2ccc(F)cc21 (stereo unspecified) | inactive | 
CC(C)c1cc2c(cc1S(=O)(=O)O)[C@@]1(C)CCC[C@@](C)(C(=O)O)[C@@H]1CC2 | inactive | 
CCC(C)C1CCCCC1=O (stereo unspecified) | inactive | 
COC(C)(C)CCCC(C)CC=O (stereo unspecified) | inactive | 

Experiment: qHTS assay for small molecule agonists of the antioxidant response element (ARE) signaling pathway - cell viability counter screen (AID 743203; calls by dose curve; further: nearly all actives have a fitted effect of over 55% in size)
Conditions: ARE-bla HepG2 viability, CellTiter-Glo luminescence, 16 h; series mostly up to 73.3 µM
Method in brief: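 Seeded at 2,000 cells/well, ARE-bla HepG2 cells were incubated 5 hrs before compound addition. After 16 hrs of treatment at 37C with 5% CO2, CellTiter-Glo reagent was added and luminescence read 30 min later.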

Compound | Potency | viability change, negative = cytotoxic
Cn1c(N)c(N=O)c(=O)n(C)c1=O | inactive | 
N[C@H](C(=O)O)c1ccc(O)cc1 | inactive | 
Nc1ccccc1S(=O)(=O)O | inactive | 
COc1c(N2C[C@@H]3CCCN[C@@H]3C2)c(F)cc2c(=O)c(C(=O)O)cn(C3CC3)c12 | inactive | 
CC(=O)OCC(CCn1cnc2cnc(N)nc21)COC(C)=O | inactive | 
CCn1nc(C(=O)O)c(=O)c2cc3c(cc21)OCO3 | inactive | 
CCC(C)S (stereo unspecified) |  | 9.9% [at 3.74 µM]
CCCCCCOC(=O)CCCCC(=O)OCCCCCC | inactive | 
CC/C=C\CCOC(C)=O | inactive | 
C[C@H]1C[C@@H](O)CC(C)(C)C1 | inactive | 
O=C1OC(=O)C2CCCCC12 (stereo unspecified) | inactive | 
O=C1CC2CC1C1CCCC21 (stereo unspecified) | inactive | 
CCCN(CCC)CCc1cccc2c1CC(=O)N2 | inactive | 
C=C(C)CS(=O)(=O)O | inactive | 
Nc1cc(=O)[nH]c(N)n1 | inactive | 
NCCCNCCSP(=O)(O)O |  | 1.31% [at 8.36 µM]
CC(=O)OCC(=O)[C@@]1(O)CCC2C3CCC4=CC(=O)CC[C@]4(C)C3[C@@H](O)C[C@@]21C (stereo partly specified) | inactive | 

Compound | Potency | viability change, negative = cytotoxic
NS(=O)(=O)c1ccc(C(=O)O)cc1 | inactive | 
CCOc1ccc(C(=O)OCCN(CC)CC)cc1 | inactive | 
O=c1cc(CO)occ1O | inactive | 
O=c1[nH]c(=O)n([C@H]2C[C@H](O)[C@@H](CO)O2)cc1I | inactive | 
CC(C[N+](C)(C)C)OC(N)=O (stereo unspecified) | inactive | 
CO[Si](CCCOCC1CO1)(OC)OC (stereo unspecified) | inactive | 
CN1C(=O)N(C)C(O)C1O (stereo unspecified) | inactive | 
CC1=CC(C)C(C=O)CC1 (stereo unspecified) | inactive | 
OCCOc1ccc(OCCO)cc1 | inactive | 
CC(C)NC(=O)NC(C)C | inactive | 
CCN(CC)CCNC(=O)c1cc(S(C)(=O)=O)ccc1OC | inactive | 
Cn1cc(S(C)=O)c(=O)c2ccc(F)cc21 (stereo unspecified) | inactive | 
CC(C)c1cc2c(cc1S(=O)(=O)O)[C@@]1(C)CCC[C@@](C)(C(=O)O)[C@@H]1CC2 | inactive | 
O=c1n(CCO)c(=O)n(CCO)c(=O)n1CCO | inactive | 
CCC(C)C1CCCCC1=O (stereo unspecified) | inactive | 
COC(C)(C)CCCC(C)CC=O (stereo unspecified) | inactive | 
